A selection: hits, their analogues and other compounds. The true share with any hit is near 11%.
PNC inhibitor = blocks assembly of the perinucleolar compartment; PC3M PTB-GFP, PNC prevalence imaging, 16 h; hits give low values; activity change (PNC), negative = inhibition, % at 10 µM; 140,000 tested, 3.1% active; AID 2417;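 active = readout at or below -70, meaning at least 70% loss of cells showing the perinucleolar compartment, a nuclear body marking cancer cells; inconclusive = readout between -30 and a set limit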;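 also: plate controls were DMSO wells for no effect and camptothecin positive control wells for full effect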
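PC3M cells stably expressing PTB-GFP, 750–1000 cells/well, treated 16 h at 37 °C with compound (23 nl of library stock), in duplicate. After paraformaldehyde fixation and Hoechst stain, imaged at 20x; PNC prevalence scored by image analysis.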
ALDH1A1 block = ALDH1A1 (human) enzyme inhibition; P00352; Purified ALDH1A1, NADH fluorescence, propionaldehyde substrate; Potency, µM (top dose mostly 75.3 µM), for the others: top-dose activity, negative = inhibition, usual class: inhibitors; 220,000 tested, 7.3% active; AID 1030;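 also: potency is read from the fitted curve at half-maximal effect; plate controls were no enzyme wells and a reference inhibitor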
HttQ103 aggreg = reduces HttQ103-GFP aggregates in PC12 cells | PC12 HttQ103-GFP aggregates, Acumen cytometry, 40 h | Potency, µM (series often up to 46.1 µM), inactives show at the top dose activity change, negative = inhibition, usual class: inhibitors | 220,000 tested, 1.1% active; active = well fitted curve in the direction sought with a large enough effect; inconclusive = small, poorly fitted or top-dose-only effect, or another doubt; inactive = no such curve, though single readings can be large; an effect the other way counts as inactive or inconclusive; also: potency is read from the fitted curve at half-maximal effect; % is scaled to controls: 0 for no effect and ±100 for the full control effect; nearly all actives have a fitted effect of over 60% in size
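Aggregate formation scored by laser-scanning cytometer (488 excitation, 500–530 emission) in lysed PC12 cells expressing Q103-GFP after 100 nM tebufenozide induction; library tested in dose series, with ATPLite reagent added in the multiplex.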
HPGD block = HPGD (human) dehydrogenase inhibition; purified HPGD, NADH fluorescence kinetic, PGE2 substrate; 150,000 tested, 4.3% active; P15428; Potency, µM, inactives show top-dose activity change, negative = inhibition, most hits filed as inhibitors; also: potency is read from the fitted curve at half-maximal effect; % is scaled to controls: 0 for no effect and ±100 for the full control effect
Target sequence (P15428 whole entry, looked up): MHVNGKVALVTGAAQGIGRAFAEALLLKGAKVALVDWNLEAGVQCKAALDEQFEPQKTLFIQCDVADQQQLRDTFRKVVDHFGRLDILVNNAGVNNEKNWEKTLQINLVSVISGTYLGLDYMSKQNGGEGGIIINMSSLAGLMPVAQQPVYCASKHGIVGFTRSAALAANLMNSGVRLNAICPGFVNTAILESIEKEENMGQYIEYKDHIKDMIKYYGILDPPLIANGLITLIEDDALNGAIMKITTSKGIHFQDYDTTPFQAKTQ
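20 nM HPGD preincubated 15 min at room temperature with compound in 50 mM Tris-HCl pH 8, 0.01% Tween 20. Started with 1 mM NAD+ and 30 uM prostaglandin E2; NADH fluorescence (360/450 nm) read 5 times over 30-s intervals, last minus first.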
RGS12 GoLoco inh = RGS12 GoLoco-Gai1 interaction inhibition. Gai1:RGS12 GoLoco peptide FP, rhodamine, 10 min. AID 880. P63096. 230,000 tested, 0.44% active. Potency, µM (doses to about 61.6 µM), for the others: top-dose activity, negative = inhibition, most hits filed as inhibitors; active = well fitted inhibition curve with a large enough effect, not every such curve was filed as active; inactive = no such curve, though single readings can be large or run the other way; also: potency is read from the fitted curve at half-maximal effect; % is scaled to controls: 0 for no effect and ±100 for the full control effect; nearly all actives have a fitted effect of over 30% in size
Target sequence (P63096 whole entry, looked up): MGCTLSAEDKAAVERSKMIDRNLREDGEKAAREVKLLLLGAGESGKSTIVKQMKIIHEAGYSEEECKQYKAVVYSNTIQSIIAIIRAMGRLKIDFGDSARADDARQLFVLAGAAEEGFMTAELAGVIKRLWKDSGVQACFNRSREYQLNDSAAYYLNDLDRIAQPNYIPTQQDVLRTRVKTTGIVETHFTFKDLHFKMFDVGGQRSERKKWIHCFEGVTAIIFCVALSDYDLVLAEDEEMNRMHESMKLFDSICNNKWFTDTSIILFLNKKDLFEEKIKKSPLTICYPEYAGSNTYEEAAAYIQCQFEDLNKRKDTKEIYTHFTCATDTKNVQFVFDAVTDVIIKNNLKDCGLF
HTT cytoprotect = cytoprotection in Huntington HTT-Q103 PC12 cell model; PC12 HTT-Q103 induced, cytoprotection, ATP luminescence, 40 h; Potency, µM (doses to about 56.4 µM), for inactives: cytoprotection (ATP increase), most hits filed as activators; 230,000 tested, 0.14% active; active = well fitted curve in the direction sought with a large enough effect; inconclusive = small, poorly fitted or top-dose-only effect, or another doubt; inactive = no such curve, though single readings can be large; an effect the other way counts as inactive or inconclusive; also: potency is read from the fitted curve at half-maximal effect; % of control where 0% means no effect; nearly all actives have a fitted effect of over 45% in size
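ATP quantification (ATPlite) reports survival of PC12 cells in which tebufenozide, 100 nM final, switches on Htt exon 1 with 103 glutamines linked to GFP; compounds are titrated.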
* = called active by the depositor; [ ] = another dose, or the depositor's remark. Unless noted, calls follow the shape of the dose curve; as a rule, active = well fitted inhibition curve with a large enough effect (not every such curve was filed as active); inconclusive = small, poorly fitted or top-dose-only effect, or another doubt; inactive = no such curve, though single readings can be large or run the other way.

What do the screens show for `COc1cccc(/C=N/Nc2ncnc3scc(-c4ccccc4)c23)c1OC`?
PNC inhibitor: 12; ALDH1A1 block: inconclusive; HttQ103 aggreg: inconclusive; HPGD block: 18µM*; RGS12 GoLoco inh: 11%; HTT cytoprotect: -44%

How did C=CCNC(=S)Nc1cccc2ccccc12 do in these assays?
PNC inhibitor: -96*; ALDH1A1 block: -11%; HttQ103 aggreg: 6%; HPGD block: -16%; RGS12 GoLoco inh: 8%; HTT cytoprotect: 12%[10 µM]

Results for Cc1ccc(-n2c(Cc3cccn3C)nnc2SCC(=O)Nc2nnc(C)s2)cc1 ?
PNC inhibitor: 5; ALDH1A1 block: 6%; HttQ103 aggreg: inconclusive; HPGD block: -10%; RGS12 GoLoco inh: 8%; HTT cytoprotect: -2%[10 µM]

Results for Cn1c2ccccc2c2cc(C(=O)NNC(=O)CCl)sc21 ?
ALDH1A1 block: inconclusive; HttQ103 aggreg: 16µM*; RGS12 GoLoco inh: 6%; HTT cytoprotect: -35%

What do the screens show for `O=C1c2ccccc2-c2n[nH]c3cccc1c23`?
ALDH1A1 block: 3.2µM*; HttQ103 aggreg: -8%; HPGD block: -21%; RGS12 GoLoco inh: 5%; HTT cytoprotect: -58%

What do the screens show for `Cc1ccc(-c2nnc(N3CCN(C(=O)c4ccco4)CC3)c3ccccc23)cc1`?
PNC inhibitor: inconclusive; ALDH1A1 block: 14µM*; HttQ103 aggreg: -33%; HPGD block: -15%; RGS12 GoLoco inh: -6%; HTT cytoprotect: -20%[0.074 µM]

Results for S=c1[nH]nc(-c2ccccc2)n1/N=C/C=C/c1ccco1 ?
PNC inhibitor: 19; ALDH1A1 block: inconclusive; HttQ103 aggreg: 16%; HPGD block: 11µM*; RGS12 GoLoco inh: 13%; HTT cytoprotect: 15%[10 µM]

Results for C/C(Cn1cnc([N+](=O)[O-])n1)=N\NC(=O)c1cccc(F)c1 ?
PNC inhibitor: -88*; ALDH1A1 block: inconclusive; HttQ103 aggreg: -12%; HPGD block: 0%; RGS12 GoLoco inh: 6%; HTT cytoprotect: -6%[10 µM]

What do the screens show for `COc1cc(NC(=S)N2CCN(C(=O)c3ccco3)CC2)c(OC)cc1Cl`?
PNC inhibitor: -22; ALDH1A1 block: 25µM*; HttQ103 aggreg: 25%; HPGD block: 32µM*; RGS12 GoLoco inh: 2%; HTT cytoprotect: 2%[10 µM]

Results for CCOC(=O)CCc1c(C)nc(SCCN2CCCC2)c(C#N)c1C ?
PNC inhibitor: -28; ALDH1A1 block: -5%; HttQ103 aggreg: 14%; HPGD block: -5%; RGS12 GoLoco inh: 8%; HTT cytoprotect: -9%

How did CC1CCCC(C)N1C(=O)COc1ccc(C(=O)Nc2ccccc2N2CCOCC2)cc1 (centres undefined) do in these assays?
ALDH1A1 block: 4%; HttQ103 aggreg: -7%[9.22 µM]; RGS12 GoLoco inh: 12%; HTT cytoprotect: -11%[10 µM]

How did CC(C)N=c1cc2n(-c3ccc(Cl)cc3)c3ccccc3nc-2cc1Nc1ccc(Cl)cc1 do in these assays?
ALDH1A1 block: -5%[20.9 µM]; HttQ103 aggreg: -31%[20.6 µM]; HPGD block: -3%; RGS12 GoLoco inh: 10µM*; HTT cytoprotect: -61%[17.1 µM]

How did NNC(=O)c1csc(-c2cccc(C(F)(F)F)c2)n1 do in these assays?
ALDH1A1 block: 4.5µM*; HttQ103 aggreg: 9%; RGS12 GoLoco inh: 1%; HTT cytoprotect: -35%

How did Cc1ccc(C(=O)N/C(=C\c2ccco2)C(=O)NCCCn2ccnc2)cc1C do in these assays?
PNC inhibitor: 3; ALDH1A1 block: 25µM*; HttQ103 aggreg: -17%; HPGD block: -28%; RGS12 GoLoco inh: 3%; HTT cytoprotect: 12%[10 µM]

Results for CCCCNC(=O)CSc1nnc(-c2ccc(S(=O)(=O)N3CCCC3)cc2)n1C ?
PNC inhibitor: -100*; ALDH1A1 block: 2%; HttQ103 aggreg: -15%; HPGD block: -24%; RGS12 GoLoco inh: 0%; HTT cytoprotect: 18%[10 µM]

Results for O=C(NCc1cccnc1)c1ccc(NC(=O)c2ccco2)cc1 ?
PNC inhibitor: 36; ALDH1A1 block: 10%; HttQ103 aggreg: -10%; HPGD block: -8%; RGS12 GoLoco inh: 7%; HTT cytoprotect: 19%[10 µM]

How did Cc1cc(NC(=O)CSc2nc(-c3cccs3)cc(C(F)(F)F)n2)no1 do in these assays?
PNC inhibitor: -97*; ALDH1A1 block: inconclusive; HttQ103 aggreg: -18%; HPGD block: -12%; RGS12 GoLoco inh: 8%; HTT cytoprotect: 6%[10 µM]

Results for Cc1ccccc1CS(=O)(=O)c1nnc([C@H](CC(C)C)NC(=O)OC(C)(C)C)o1 ?
PNC inhibitor: 44; ALDH1A1 block: 0%; HttQ103 aggreg: inconclusive; HPGD block: 13µM*; RGS12 GoLoco inh: -9%; HTT cytoprotect: -167%[0.074 µM]

What do the screens show for `O=C(OCC(=O)c1cccs1)c1ccccc1`?
PNC inhibitor: -13; ALDH1A1 block: 13µM*; HttQ103 aggreg: 9%; HPGD block: 14µM*; RGS12 GoLoco inh: -5%; HTT cytoprotect: -6%

What do the screens show for `COc1ccc(N2C(=O)NC3CC2(C)Oc2ccc(Cl)cc23)cc1OC` (centres undefined)?
PNC inhibitor: -8; ALDH1A1 block: -2%; HttQ103 aggreg: 5%; HPGD block: -1%; RGS12 GoLoco inh: 6%; HTT cytoprotect: 9%

What do the screens show for `Cc1nc2cnc(Nc3ccccc3)nc2n(C2CC2)c1=O`?
ALDH1A1 block: 3%; RGS12 GoLoco inh: 20%; HTT cytoprotect: -24%

Results for O=C(COc1ccccc1Cl)N1CCN(c2ccc([N+](=O)[O-])c(N3CCCCC3)c2)CC1 ?
PNC inhibitor: inconclusive; ALDH1A1 block: 1.6µM*; HttQ103 aggreg: -14%; HPGD block: -23%; RGS12 GoLoco inh: -4%; HTT cytoprotect: -15%

How did CN1C(=O)C2(c3ccccc31)C1CCCC=C1C(C#N)=C(N)C2(C#N)C#N (centres undefined) do in these assays?
PNC inhibitor: 3; ALDH1A1 block: inconclusive; HPGD block: -17%; RGS12 GoLoco inh: 34%; HTT cytoprotect: 20µM*

Results for CC(=O)c1cccc(S(=O)(=O)NC2CC2)c1 ?
PNC inhibitor: -4; ALDH1A1 block: inconclusive; HttQ103 aggreg: -2%; HPGD block: -12%; RGS12 GoLoco inh: -11%; HTT cytoprotect: 9%[10 µM]

What do the screens show for `Cn1c(=O)c2c(-c3ccc(C(C)(C)C)cc3)n(CC3CCCO3)cc2n(C)c1=O` (centres undefined)?
PNC inhibitor: 26; ALDH1A1 block: inconclusive; HttQ103 aggreg: 0%; HPGD block: -19%; RGS12 GoLoco inh: -2%; HTT cytoprotect: -32%

How did CCCCCCCCCCCCCCCC(=O)OC(CO)CO do in these assays?
ALDH1A1 block: -3%; HPGD block: -21%; RGS12 GoLoco inh: 0%; HTT cytoprotect: 0%

Results for CCCc1c(-c2ccc(O)cc2)nn(-c2ccc(O)cc2)c1-c1ccc(O)cc1 ?
ALDH1A1 block: 5%; HttQ103 aggreg: -12%[9.22 µM]; HPGD block: -18%; RGS12 GoLoco inh: 3%; HTT cytoprotect: inconclusive

What do the screens show for `COc1ccc(N2C(=O)CC(Sc3nccc(C)n3)C2=O)cc1` (centres undefined)?
PNC inhibitor: 28; ALDH1A1 block: 22µM*; HttQ103 aggreg: -8%; HPGD block: -2%; RGS12 GoLoco inh: -3%; HTT cytoprotect: -21%
